Hit rate of the full screen: of about 53,000 sequences, about 3,700 (7%) were called active. The entries come from a sample that favours actives as a whole. Unmarked numbers belong to inactive results.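 The calls were made as follows: active = gene knockdowns whose robust z-score for IL-1 alpha signal is at least 2 or at most -2, so actives lie on both sides; inactive = the rest.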
Experiment: Components of the Cytosolic LPS Sensing Pathway: Gene Identification via Genome-wide siRNA Screen;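 also: robust z of the log signal after scaling to non-targeting control siRNA wells of the plate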
Conditions: RAW264.7 macrophages, IL-1a HTRF, actives lie on both sides, screened at 100 nM (by protocol), cells primed 5 h with Pam3CSK4 first
Method in brief: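 Three distinct siRNAs per gene were tested singly at 100 nM in RAW264.7 macrophages. Following Pam3CSK4 priming and 24 hour LipidA transfection, IL-1a secretion was read by HTRF.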

Sequence | z-score
GGACCCAAGAAGUUUUAUUTT against Zbbx | 1.3
CCGUUUUGAACCAUAAAAATT against Zfp7 | -0.873
GCUCUUAAAACCCACCUGATT against Gzf1 | -1.97
GGUGGACCUGAAACGUAGCTT against Inhbb | 0.878
GCUAUUAAAAUAUGGGAAGTT against Olfr1314 | 1.28
GGAAAUUUGUAUCCCGAGUTT against Trp53 | -2.14 (active)
GGAAUGGACCUCAAAAUUGTT against Vmp1 | 0.532
GGACCUGGAGUAUAUGCUGTT against Mgat4f | -0.611
GGACGCAAGUACAAAUUUATT against Tnxb | 1.13
GUCAUCUUGUUCCAUCUGATT against Olfr1269 | -1.12
GCUAACACAACGAGAGAAGTT against Ushbp1 | -2.39 (active)
GGCGGACUUGGAUUACAGCTT against Rassf10 | 2.21 (active)
GGGCAAUAAGAUGUACGUUTT against Eomes | 3.24 (active)
GGCAUCGAGAUUUAAUUGATT against Usp27x | -0.179
GGCAUGUGGAAAACCUCCUTT against Lrrc46 | -0.413
GGAUUCAUAGACUUCAUAGTT against Impdh1 | 0.608
CGAAAUGACAGUGUUAUUCTT against Mpl | 0.185
CCGUUGGAGGUAAUUAGGATT against Dot1l | 0.463
GGUAGCAAAUCCAACAAGATT against Slamf1 | 0.226
GGCAAAUCCCGUUCACUGATT against Magel2 | -1.08
GGUGCCAAUCAUUGUUAUGTT against Kcnv1 | 1.73
GGGAUUCGAAGGACAAUAGTT against Vmn1r211 | -2.07 (active)

Sequence | z-score
GGAUUUGGAUUUGGAUUUUTT against Tsc22d3 | 0.387
GACUCCCAGCUGGCUAUGATT against Ifna9 | 0.583
GGUCUCACAGCAGUACUCATT against Clk4 | -1.46
GGUUUUUAAGGGAAGGCCCTT against Ntmt1 | 0.284
GUUCUGAAAAUAGAAUAAUTT against Vmn1r16 | 0.237
GGCCAUCACUAUUAGCCUCTT against Vmn1r70 | -0.214
CCCAAAACUUCGUUUGUGUTT against Vezf1 | -0.973
GGAACAAGUGGCUGAAGAUTT against Cyp11b2 | 0.566
GCCAGAAGUGAAAAUCGAATT against Fkbp14 | 0.509
GCACCGACCACCAAAUCUATT against Prol1 | 0.65
GGGAAAACAGGUACGACUGTT against Odf1 | -0.743
GCUUCCCGCUAUGAGUUCATT against Shisa7 | 2.24 (active)
GCAUCACGUAUGUGAUUUGTT against Dmrtc1a | -0.569
GCUCUAGAAAGUUACAGAUTT against Crtam | 0.317
GGGUUCAAAAGCCCAUAUUTT against Gm6787 | 0.206
GGAUAACAGCAAGCUGGCGTT against Taldo1 | -0.585
GGAAGUUCCGUCGAUUUGATT against Cyp8b1 | -0.604
CCACAUGUUUGUCUCAAAATT against Gskip | 1.28
GGAUAUUGAUGUUUCAAGUTT against Neo1 | -0.241
CCGGAAAACAAAAUUGCUATT against Obp1a | 0.492
GUAGAAGAUGGAAUUUUUGTT against Rpl22l1 | 0.048
CCAUCUUGACAUCUCGUGUTT against Olfr592 | -1.9

Sequence | z-score
CCUUUAGAGGAAUUCACUUTT against Npas2 | -0.576
GGUUAUAGACAAGAUCGAUTT against Comp | 0.536
GGAGAAGCUGUUUGUUCUGTT against Ftcd | 0.507
GCUAUUGCUCGCAUCAAUGTT against Prps1l1 | 0.989
CCAAAAAAUCCUAUACUCUTT against Cdh8 | 1.42
GCACGCUAUUGGCUAUGAGTT against BC052040 | -0.0182
CCGAACCUUCAGCUACACATT against Keap1 | 0.0133
GCCAGUUUUGGUAUCCCGUTT against Lpcat2 | -1.2
CGUUGAUGUGUAUUUAAACTT against Vopp1 | 0.704
CCAUUAGCAAUGUGCUUCUTT against Unc13a | 0.268
CGAGGGAAUGCACUACAACTT against Chpf | 2.16 (active)
GGGAAAAUUUCCUCUGACUTT against Chia1 | -2.03 (active)
GGUAUACCAAGAAGCUAAGTT against Kctd14 | -0.855
GCCAAAGACUCUUAUAAGUTT against Bnc1 | -0.455
GCUCUACCCUGAAGAUAUATT against Immt | 2.44 (active)
CGACCUGUUCGCCAUCAAATT against Scaf1 | 0.511
GGAAACCUACCAAGAAACGTT against Fam234a | -0.293
CGUACCUAAGCAUACCAGCTT against Gpr20 | 4.94 (active)
GGUCACAGACAUUCCCGAATT against Atad2 | -2.89 (active)
GGUAUCAGAGCUGUGUUCUTT against Cpped1 | -1.48
GGGUUUCCAGUACCUCAAUTT against Serpina6 | -1.28
GGAGUAUUCAACAUUUGUATT against Trim11 | -0.523

Sequence | z-score
GGAGAUGGUUAUGUGGGAUTT against Tgoln2 | 0.879
GGACAUUUCUAUGUCUUUGTT against Cpt2 | 3.35 (active)
GGACACAGACCUUUGUUAATT against Lpar6 | -0.0566
GGAACCUAAUUGAAUGGCUTT against Cmbl | 0.985
GGAAUAUACCCUGAAACAUTT against Fam71d | 0.0244
CGUACUCUUUCUUUAAUCCTT against Umod | -0.622
GCCAGUUAUCACUUAACCCTT against Cmc1 | -0.514
GGGAUUCAGUAUAAAACACTT against Nup37 | -1.25
GGCUAUAGCAGCACAUUGGTT against Ylpm1 | 2.57 (active)
GGACAGGAUGAGUUUGACATT against Rhou | -1.52
GGACCAAUGUUUUCUUCCUTT against Gngt2 | 0.773
GCCAGUGUGACAUUUGGUATT against Eed | 0.651
GGUUGGUUUGGAGAAGGCATT against Krt35 | 2.91 (active)
CCUAAGAUGAUCGUAGGCUTT against Olfr1221 | -0.643
CCCUCAAAUAACAUCCAGGTT against Sh3d21 | -1.93
GGUUCUAUAGGGCUCCGAATT against Tmem179b | 4.23 (active)
GCGAUAUGAAUAUCAUCUUTT against Fbxo22 | -0.0727
GCCAUUUAUUGAAACUCGCTT against Becn1 | -0.905
CCAAUUGGGCCACACGUAATT against Tial1 | 1.15
GGCAAAGAAGGAGAAAGUATT against Cd209c | -2.06 (active)
GGCUGCUUAUAAAAUUUUCTT against Mipep | 0.398
GCUUAAUCAACUGGUACUATT against Olfr19 | -1.7

Sequence | z-score
GGUCGGUGUUUUAUCUGCUTT against Slc17a9 | -3.2 (active)
CCCACGGAGGCAAUAAAUATT against Crygn | -0.155
CCUUGAUCUACAUAGAACCTT against Olfr177 | 0.338
GCAACUGUUACUUCUCAACTT against Lrif1 | 0.598
GGCUAACCAGAGGAAAAACTT against Rph3a | -2.19 (active)
GCUGUUGCUGGCUAUUCUGTT against Eef2kmt | -2.3 (active)
GGUGCUUGUGGGUAACAAGTT against Rab33a | 1.94
GGCAGAUGAUGGUCCAUGCTT against Tfpi | -1.63
CCAUAAAUCAUGAACUGGUTT against Sesn3 | -1.41
GCGAGAGAUCCCUCUGAAATT against Pigs | -0.284
CGGCUUACGCAUGUCUAUGTT against Polr2a | -2.01 (active)
GGACCUGGUUCAGGUAUCATT against Col6a3 | -2.17 (active)
CCGAGUAAGUUUAACUAAGTT against Lrrc39 | -0.501
GGAGUCAACUUGUGAGGGUTT against Lrp8 | -0.48
GGGCUUGUUUGACUUUCAUTT against Btd | 0.175
GGUAGAAACAAAGAAAUAGTT against 9130023H24Rik | -0.183
CCGAAAAUGUGGUAAAGUATT against Smg1 | 0.948
GGCUCUCUGGCUUACUAAGTT against Mrpl37 | 1.09
GCUUUCUUACCAAGAGUCATT against Vsig8 | -2.89 (active)
GGAGCUAGAACUCAAUGAATT against Lingo1 | 0.65

Source: PubChem BioAssay AID1508600 (Functional Genomics Laboratory (NCATS/FGL), 2020)
